Assay results: the supplement of paper PMC11732987, “Enantioselective OTUD7B fragment discovery through chemoproteomics screening and high-throughput optimisation” (Communications Chemistry, 2025)

What was measured:
Assay in all cases: log2 ratio of Biotin-Ahx-Ub-VS probe labelling (fragment/DMSO); higher = less target engagement (more negative = stronger competition), active = hit call of the paper (q ≤ 0.05, log2 ratio ≤ -1)
Settings in all cases: compound concentration: 200 uM; treatment time: 3 h
USP19 = molecular target: T1, USP19 (UniProt O94966)
T1 sequence (whole entry): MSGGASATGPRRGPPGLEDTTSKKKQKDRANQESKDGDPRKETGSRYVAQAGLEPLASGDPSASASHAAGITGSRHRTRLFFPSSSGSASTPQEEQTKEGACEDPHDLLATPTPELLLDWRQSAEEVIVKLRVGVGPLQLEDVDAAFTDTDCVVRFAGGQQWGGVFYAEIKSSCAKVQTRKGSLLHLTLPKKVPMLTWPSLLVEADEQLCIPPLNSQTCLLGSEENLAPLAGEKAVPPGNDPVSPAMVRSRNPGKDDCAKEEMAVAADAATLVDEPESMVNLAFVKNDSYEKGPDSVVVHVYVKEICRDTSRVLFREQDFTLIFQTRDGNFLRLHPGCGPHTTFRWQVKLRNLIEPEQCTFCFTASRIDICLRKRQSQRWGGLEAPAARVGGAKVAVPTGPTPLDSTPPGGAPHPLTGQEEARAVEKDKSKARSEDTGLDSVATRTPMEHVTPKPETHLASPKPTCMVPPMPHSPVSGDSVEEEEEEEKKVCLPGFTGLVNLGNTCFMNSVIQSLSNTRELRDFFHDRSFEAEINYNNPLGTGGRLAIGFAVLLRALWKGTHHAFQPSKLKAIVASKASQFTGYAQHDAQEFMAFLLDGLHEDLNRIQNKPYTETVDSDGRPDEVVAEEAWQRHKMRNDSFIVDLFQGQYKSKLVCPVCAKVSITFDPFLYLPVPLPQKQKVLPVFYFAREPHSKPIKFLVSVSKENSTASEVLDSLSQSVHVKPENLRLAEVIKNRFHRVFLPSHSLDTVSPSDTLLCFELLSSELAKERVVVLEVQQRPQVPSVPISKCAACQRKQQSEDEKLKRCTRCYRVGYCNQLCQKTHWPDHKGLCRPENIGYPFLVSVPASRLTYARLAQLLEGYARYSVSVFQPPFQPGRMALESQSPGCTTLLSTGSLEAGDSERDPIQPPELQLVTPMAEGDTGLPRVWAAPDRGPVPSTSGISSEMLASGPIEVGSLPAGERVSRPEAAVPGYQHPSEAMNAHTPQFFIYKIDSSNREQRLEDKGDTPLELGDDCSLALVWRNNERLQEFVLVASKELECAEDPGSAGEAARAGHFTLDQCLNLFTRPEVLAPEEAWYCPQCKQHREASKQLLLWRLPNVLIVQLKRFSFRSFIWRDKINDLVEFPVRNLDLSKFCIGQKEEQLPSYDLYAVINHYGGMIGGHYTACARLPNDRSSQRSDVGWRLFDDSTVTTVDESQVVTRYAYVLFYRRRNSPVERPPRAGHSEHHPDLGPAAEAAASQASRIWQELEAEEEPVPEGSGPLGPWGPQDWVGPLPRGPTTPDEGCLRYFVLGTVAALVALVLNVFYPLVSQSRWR
Summary of the method: (§1)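 Triplicate samples of HEK293T lysate, 495 µg each, received fragment at 200 µM or vehicle for 3 h, followed by Biotin-Ahx-Ub-VS (0.5 µM final) for 1 h. After NeutrAvidin enrichment of labelled DUBs and LysC/trypsin digestion, peptides were run by diaPASEF LC-MS/MS. The values are average log2 fragment/vehicle ratios from global-median-normalised Spectronaut label-free quantities, tested by unpaired t-test on proteins having ≥2 unique peptides.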

USP24 = USP24 (UniProt Q9UPU5)
Sequence of USP24 (Q9UPU5 whole entry): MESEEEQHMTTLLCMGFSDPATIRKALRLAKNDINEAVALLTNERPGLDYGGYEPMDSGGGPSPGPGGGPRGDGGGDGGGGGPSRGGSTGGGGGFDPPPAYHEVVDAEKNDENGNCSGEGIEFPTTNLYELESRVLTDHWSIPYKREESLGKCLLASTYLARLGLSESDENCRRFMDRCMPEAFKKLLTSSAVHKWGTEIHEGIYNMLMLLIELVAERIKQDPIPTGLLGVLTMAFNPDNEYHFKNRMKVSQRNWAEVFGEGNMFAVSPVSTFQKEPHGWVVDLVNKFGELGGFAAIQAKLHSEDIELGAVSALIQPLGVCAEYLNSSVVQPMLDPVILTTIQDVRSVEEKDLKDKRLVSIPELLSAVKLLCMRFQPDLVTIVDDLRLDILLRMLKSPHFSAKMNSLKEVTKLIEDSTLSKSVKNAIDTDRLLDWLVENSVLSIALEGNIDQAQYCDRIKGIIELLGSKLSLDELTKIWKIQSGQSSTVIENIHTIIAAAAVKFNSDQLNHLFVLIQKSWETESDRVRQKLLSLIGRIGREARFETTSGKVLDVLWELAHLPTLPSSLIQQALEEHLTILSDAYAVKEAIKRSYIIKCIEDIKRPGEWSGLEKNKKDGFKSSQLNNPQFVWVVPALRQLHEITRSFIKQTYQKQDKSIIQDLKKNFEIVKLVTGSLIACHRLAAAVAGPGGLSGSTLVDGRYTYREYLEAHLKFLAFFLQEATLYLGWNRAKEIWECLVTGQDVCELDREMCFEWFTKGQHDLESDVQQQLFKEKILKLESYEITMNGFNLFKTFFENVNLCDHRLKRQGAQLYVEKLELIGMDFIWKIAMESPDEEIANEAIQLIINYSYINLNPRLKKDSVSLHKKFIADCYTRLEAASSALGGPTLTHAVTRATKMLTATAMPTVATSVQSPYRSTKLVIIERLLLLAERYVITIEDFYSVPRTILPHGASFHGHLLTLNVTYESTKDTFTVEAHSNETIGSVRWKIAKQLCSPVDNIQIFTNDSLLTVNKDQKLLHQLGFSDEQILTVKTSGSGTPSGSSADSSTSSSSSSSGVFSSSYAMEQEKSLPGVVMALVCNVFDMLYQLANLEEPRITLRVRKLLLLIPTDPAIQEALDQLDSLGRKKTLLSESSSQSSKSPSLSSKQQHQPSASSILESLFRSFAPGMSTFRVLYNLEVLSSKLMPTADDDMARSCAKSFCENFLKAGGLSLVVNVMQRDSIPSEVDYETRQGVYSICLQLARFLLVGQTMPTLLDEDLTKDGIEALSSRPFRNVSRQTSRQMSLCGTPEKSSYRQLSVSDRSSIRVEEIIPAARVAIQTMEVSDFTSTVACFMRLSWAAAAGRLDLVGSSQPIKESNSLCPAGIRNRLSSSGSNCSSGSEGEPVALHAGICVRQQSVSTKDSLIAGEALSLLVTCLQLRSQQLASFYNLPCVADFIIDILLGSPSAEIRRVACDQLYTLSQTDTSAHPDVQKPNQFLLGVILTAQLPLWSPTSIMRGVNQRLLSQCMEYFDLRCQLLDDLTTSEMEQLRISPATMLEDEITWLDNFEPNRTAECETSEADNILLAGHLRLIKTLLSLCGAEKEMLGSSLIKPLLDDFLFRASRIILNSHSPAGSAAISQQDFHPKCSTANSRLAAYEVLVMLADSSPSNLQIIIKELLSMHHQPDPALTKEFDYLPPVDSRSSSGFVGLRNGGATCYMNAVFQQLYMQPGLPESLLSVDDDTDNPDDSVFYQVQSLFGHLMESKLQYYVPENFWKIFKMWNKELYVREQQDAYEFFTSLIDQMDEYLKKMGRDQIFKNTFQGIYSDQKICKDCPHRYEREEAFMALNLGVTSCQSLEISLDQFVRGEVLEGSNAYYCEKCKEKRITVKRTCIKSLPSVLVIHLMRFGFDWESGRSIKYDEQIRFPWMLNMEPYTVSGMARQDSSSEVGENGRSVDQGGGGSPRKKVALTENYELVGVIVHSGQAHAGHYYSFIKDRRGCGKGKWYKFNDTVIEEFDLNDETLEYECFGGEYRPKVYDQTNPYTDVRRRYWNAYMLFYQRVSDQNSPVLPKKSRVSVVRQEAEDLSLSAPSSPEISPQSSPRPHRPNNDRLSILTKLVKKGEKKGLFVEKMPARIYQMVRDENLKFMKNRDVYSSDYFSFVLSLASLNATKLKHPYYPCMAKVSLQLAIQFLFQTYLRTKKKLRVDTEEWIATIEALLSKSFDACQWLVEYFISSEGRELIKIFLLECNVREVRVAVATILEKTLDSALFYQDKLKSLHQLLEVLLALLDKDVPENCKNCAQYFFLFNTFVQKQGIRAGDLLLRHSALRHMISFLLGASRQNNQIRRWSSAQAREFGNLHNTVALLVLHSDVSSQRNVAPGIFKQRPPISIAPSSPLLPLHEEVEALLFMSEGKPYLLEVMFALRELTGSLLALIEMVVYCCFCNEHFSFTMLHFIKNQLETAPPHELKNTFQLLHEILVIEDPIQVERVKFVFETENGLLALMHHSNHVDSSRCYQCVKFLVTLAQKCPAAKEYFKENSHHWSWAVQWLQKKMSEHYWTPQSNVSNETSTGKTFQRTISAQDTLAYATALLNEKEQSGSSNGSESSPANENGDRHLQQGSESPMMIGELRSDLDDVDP
Summary of the method: as §1

USP25 = molecular target: T2, USP25 (UniProt Q9UHP3)
T2 sequence (whole entry): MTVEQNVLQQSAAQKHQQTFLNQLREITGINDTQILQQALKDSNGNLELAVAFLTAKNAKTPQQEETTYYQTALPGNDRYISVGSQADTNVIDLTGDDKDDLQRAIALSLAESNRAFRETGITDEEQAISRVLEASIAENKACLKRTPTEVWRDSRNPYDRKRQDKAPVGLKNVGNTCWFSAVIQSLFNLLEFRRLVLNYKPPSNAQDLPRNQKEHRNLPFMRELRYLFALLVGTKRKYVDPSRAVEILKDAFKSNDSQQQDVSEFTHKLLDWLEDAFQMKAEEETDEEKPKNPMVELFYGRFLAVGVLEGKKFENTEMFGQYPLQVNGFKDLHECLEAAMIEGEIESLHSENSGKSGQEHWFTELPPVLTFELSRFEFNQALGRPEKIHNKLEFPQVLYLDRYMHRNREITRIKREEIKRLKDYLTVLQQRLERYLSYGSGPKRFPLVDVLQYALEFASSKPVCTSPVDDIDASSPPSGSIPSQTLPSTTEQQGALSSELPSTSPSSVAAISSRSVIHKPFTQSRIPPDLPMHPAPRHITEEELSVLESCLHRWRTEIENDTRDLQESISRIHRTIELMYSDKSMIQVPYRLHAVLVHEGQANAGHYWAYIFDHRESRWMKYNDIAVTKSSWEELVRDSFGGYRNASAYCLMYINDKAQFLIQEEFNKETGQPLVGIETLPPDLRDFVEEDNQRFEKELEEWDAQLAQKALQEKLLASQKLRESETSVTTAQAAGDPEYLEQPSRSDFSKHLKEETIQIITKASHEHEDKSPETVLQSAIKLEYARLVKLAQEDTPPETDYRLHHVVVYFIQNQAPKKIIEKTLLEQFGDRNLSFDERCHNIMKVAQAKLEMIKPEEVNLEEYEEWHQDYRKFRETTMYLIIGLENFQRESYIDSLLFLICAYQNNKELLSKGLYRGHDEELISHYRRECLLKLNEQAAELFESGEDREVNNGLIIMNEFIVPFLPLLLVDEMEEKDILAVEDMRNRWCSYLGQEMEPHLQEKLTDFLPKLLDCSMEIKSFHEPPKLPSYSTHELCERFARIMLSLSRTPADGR
Summary of the method: as §1

USP28 = molecular target: T3, USP28 (UniProt Q96RU2)
T3 sequence (whole entry): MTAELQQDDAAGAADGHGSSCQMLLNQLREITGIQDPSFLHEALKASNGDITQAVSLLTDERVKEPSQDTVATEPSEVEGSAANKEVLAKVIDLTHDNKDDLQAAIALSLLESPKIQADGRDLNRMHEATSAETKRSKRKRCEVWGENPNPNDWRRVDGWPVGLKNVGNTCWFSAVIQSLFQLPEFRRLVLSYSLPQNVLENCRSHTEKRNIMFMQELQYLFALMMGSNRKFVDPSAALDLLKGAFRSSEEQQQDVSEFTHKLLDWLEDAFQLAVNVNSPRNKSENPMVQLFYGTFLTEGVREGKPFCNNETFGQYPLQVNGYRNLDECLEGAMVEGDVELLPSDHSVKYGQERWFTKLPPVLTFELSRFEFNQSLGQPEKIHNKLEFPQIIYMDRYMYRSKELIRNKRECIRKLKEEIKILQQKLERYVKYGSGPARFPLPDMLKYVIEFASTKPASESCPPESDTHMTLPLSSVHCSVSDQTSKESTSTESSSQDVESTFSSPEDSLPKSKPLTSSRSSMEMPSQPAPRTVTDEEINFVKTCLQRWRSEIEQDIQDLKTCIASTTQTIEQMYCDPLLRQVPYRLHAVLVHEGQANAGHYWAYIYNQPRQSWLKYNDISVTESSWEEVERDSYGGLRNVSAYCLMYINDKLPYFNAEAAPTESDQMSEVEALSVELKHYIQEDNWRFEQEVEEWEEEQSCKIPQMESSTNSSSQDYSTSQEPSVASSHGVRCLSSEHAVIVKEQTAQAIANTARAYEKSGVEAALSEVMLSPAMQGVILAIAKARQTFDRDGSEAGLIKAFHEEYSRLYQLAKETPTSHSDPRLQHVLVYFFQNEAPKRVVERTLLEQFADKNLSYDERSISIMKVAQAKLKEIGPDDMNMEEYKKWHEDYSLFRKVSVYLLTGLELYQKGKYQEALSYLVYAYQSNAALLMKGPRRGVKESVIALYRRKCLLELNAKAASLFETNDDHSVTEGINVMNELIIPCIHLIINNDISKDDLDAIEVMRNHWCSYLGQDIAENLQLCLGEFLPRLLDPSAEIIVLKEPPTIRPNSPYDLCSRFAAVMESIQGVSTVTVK
Summary of the method: as §1

Measured: log2 ratio of Biotin-Ahx-Ub-VS probe labelling

O=C(CCl)N1CCC(C(O)c2ccc(F)cc2)CC1 (centres undefined)
inactive: USP19 0.0656 | USP24 -0.164 | USP25 0.058 | USP28 -0.0428
